# From the supplement of paper PMC9334596
# In all, about 5,300 compounds were measured (“PER2::LUC luminescence relative to vehicle control”: median about 0.96, highest 2% from about 1.3 on). The full list was thinned out, with the highest values kept by preference.
# Test system: mPer2Luc MEF
# Assay: PER2::LUC luminescence relative to vehicle control (fold of vehicle); higher = higher PER2::LUC reporter signal
# Settings: 10 µM
# Method in brief: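 The value is PER2::LUC luminescence expressed as fold of vehicle control. Mouse embryonic fibroblasts carrying the mPer2Luc reporter were seeded at ~3000 cells per well in 384-well plates and grown in DMEM with 10% FBS at 37 °C and 5% CO2. Compounds from commercial libraries were added at 10 μM 48 h after seeding, and luminescence was read with the ONE-Glo luciferase assay system 24 h and 30 h after treatment, followed by an alamarBlue viability assay.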
Compound,PER2::LUC luminescence (time after treatment 24 h),PER2::LUC luminescence (time after treatment 30 h)
CCCCNc1cc(C(=O)O)cc(S(N)(=O)=O)c1Oc1ccccc1,1.21,1.86
CC(C)c1cc(-c2n[nH]c(=O)n2-c2ccc3c(ccn3C)c2)c(O)cc1O,0.062,0.052
CN1C(=O)C[C@H](C(=O)O)[C@H]1c1cccnc1,1.08,1.07
CC(C)c1cc2c(cc1S(=O)(=O)O)[C@@]1(C)CCC[C@@](C)(C(=O)O)[C@@H]1CC2,1.03,1
CC(C)(O)c1ccccc1Cc1ccccc1,0.709,1.18
Cc1c2c(c(O)c3c(O)cccc13)C(=O)O[C@@H]2[C@@H]1[C@H](O)C(=O)C(C(N)=O)=C(O)[C@H]1N(C)C [Alpha-APO-OXYTETRACYCLINE],0.979,0.958
S=C(Nc1ccccc1)Nc1nccs1,1.46,1.58
COc1ccccc1C(=O)Nc1cc2c(cc1N1CCCCC1)n(C)c(=O)n2C,0.765,0.829
O=C(OCc1ccccc1)c1ccccc1,1.05,1.03
Cc1cccn2c(=O)c(C=C(C#N)c3nc4ccccc4s3)c(Oc3ccc(F)cc3)nc12,0.941,0.942
NC(N)=NCCC[C@H](NC(=O)[C@@H](N)Cc1ccc(O)cc1)C(=O)O,1.04,0.909
Cc1nnc(-c2sc(NC(=O)[C@H](C(C)C)n3c(=O)[nH]c4ccccc4c3=O)nc2C)o1,1.04,0.956
CC[C@H]1CN(c2nc(N)c(C(N)=O)nc2Cl)CCN1C1CCN(Cc2ccc(Cl)cc2)CC1,0.96,1.01
COc1ccc2oc(-c3ccccc3OC)cc(=O)c2c1,1.38,1.61
CN(NC(=O)CC(=O)NN(C)C(=S)c1ccccc1)C(=S)c1ccccc1,1.68,1.1
Nc1ccc(-c2nc3ccc(-c4nc5ccc(N)cc5[nH]4)cc3[nH]2)cc1,0.876,0.866
COc1cc(OC)c2c(OC)c(-c3ccc4c(c3)OCO4)c(=O)oc2c1,1.02,1.21
O=C(/C=C/c1ccc(O)c(O)c1)OCCc1ccccc1,0.173,0.361
CCCCC/C=C\CCC(=O)N[C@H]1[C@H](Oc2c3cc4cc2Oc2ccc(cc2Cl)[C@@H](O[C@@H]2O[C@H](CO)[C@@H](O)[C@H](O)[C@H]2NC(C)=O)[C@@H]2NC(=O)[C@H](NC(=O)[C@@H]4NC(=O)[C@H]4NC(=O)[C@@H](Cc5ccc(c(Cl)c5)O3)NC(=O)[C@H](N)c3ccc(O)c(c3)Oc3cc(O)cc4c3)c3ccc(O)c(c3)-c3c(O[C@H]4O[C@H](CO)[C@@H](O)[C@H](O)[C@@H]4O)cc(O)cc3[C@@H](C(=O)O)NC2=O)O[C@H](CO)[C@@H](O)[C@@H]1O,0.886,0.953
C[C@@H](O)[C@H]1C(=O)N2C(C(=O)O)=C(SC3CN(C4=NCCS4)C3)[C@H](C)[C@H]12,1.03,1.01
O=C(O)CCc1c(C(=O)O)[nH]c2cc(Cl)cc(Cl)c12,1.03,0.901
C/C(=C\C(=O)Nc1ccccc1C(=O)O)c1ccc2ccccc2c1,1.53,1.46
